# High-throughput results from PubChem.
# Compounds with a hit are over-represented: about 5.5% of the library has one in this group of screens.
# Chronic BCR inh – inhibitors of chronic active B-cell receptor signaling; ABC-DLBCL IkBa-CBG/CBR reporter, luminescence ratio, 4 h; Potency, µM (top dose mostly 46.1 µM), without a hit: at the top dose activity change, negative = inhibition, hits mostly inhibitors; 340,000 tested, 0.05% active; AID 493014; active = well fitted inhibition curve with a large enough effect in the signal ratio, with a control signal flat, not every such curve was filed as active; inconclusive = small, poorly fitted or top-dose-only effect, or effect the other way, or a change in a side signal; the % refers to the signal ratio;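 note: plate controls were basal doxycycline-induced cells for no effect and cells given 10 µM MG132 for full effect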
#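 TMD8 human ABC-DLBCL cells with doxycycline-inducible IκBα–green luciferase fusion and unfused red luciferase, in 0.5% FBS medium; compounds up to 46 uM, 4 h at 37C. Green/red luminescence ratio, filter-overlap corrected, fitted to concentration-response curves.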
# a7 integrin act – integrin-mediated muscular dystrophy alleviation activation; alpha7betagal myoblasts, beta-gal FDG fluorescence, 48 h; Potency, µM (series often up to 38.3 µM), inactives show at the top dose activation, usual class: activators; AID 624291; 350,000 tested, 0.064% active;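 note: 100% = response of the positive control SU9516; nearly all actives have a fitted effect of over 60% in size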
#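 Alpha7betagal+/- myoblasts (passage 13) were plated 16-24 hr, then exposed to compounds (1:260 dilution of DMSO stock) for 48 hours at 37C. After MPER lysis, β-galactosidase reporter activity was read as FDG fluorescence (ex 480/em 540) after 30 minutes.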
# uPA surface inh – inhibitors of cell surface uPA generation | cell surface uPA generation assay, qHTS | Potency, µM (series often up to 38.3 µM), for the others: at the top dose activity change, negative = inhibition, hits mostly inhibitors | 330,000 tested, 0.31% active; active = well fitted inhibition curve with a large enough effect; inconclusive = small, poorly fitted or top-dose-only effect; inactive = no such curve, though single readings can be large or run the other way; tested in mouse RAW 264.7 cells; note: % is set by controls: 0 for no effect and ±100 for the full control effect; nearly all actives have a fitted effect of over 55% in size
# Mito fusion yeast – mitochondrial division inhibition or fusion activation. S. cerevisiae fusion-defective mutant growth rescue, CellTiterGlo 48 h. 320,000 tested, 0.23% active. Potency, µM (titrated, usually from 46.1 µM), inactives show at the highest dose growth rescue (activation), hits mostly activators. AID 485298; note: % of control where 0% means no effect; nearly all actives have a fitted effect of over 45% in size
#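 Yeast fusion mutant, YPEG (non-fermentable carbon), compound, 48 h at 37C non-permissive; CellTiterGlo added, 10 min RT, luminescence read. Rescued growth = division inhibition.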
# VP16 counter – Gal4-VP16 reporter inhibition counter-screen | Drosophila S2 Gal4-VP16 UAS-luciferase, luminescence, 20 h | Potency, µM (top dose mostly 53.6 µM), for inactives: at the top dose activity, negative = inhibition, usual class: inhibitors | 310,000 tested, 3.5% active | AID 2546;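 note: Gal4-VP16 expression switched on by copper sulfate through the metallothionein promoter; % is set by controls: 0 for no effect and ±100 for the full control effect; nearly all actives have a fitted effect of over 50% in size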
# RORgamma inh – inhibitors of mouse ROR gamma transcriptional activity | P51450 | Drosophila S2 Gal4-RORgamma UAS-luciferase reporter, 20 h | Potency, µM (titrated, usually from 53.6 µM), without a hit: at the top dose activity change, negative = inhibition, most hits filed as inhibitors | 310,000 tested, 5.4% active; note: % is set by controls: 0 for no effect and ±100 for the full control effect; nearly all actives have a fitted effect of over 60% in size
# Target sequence (P51450 whole entry, looked up, the tested form may be a part): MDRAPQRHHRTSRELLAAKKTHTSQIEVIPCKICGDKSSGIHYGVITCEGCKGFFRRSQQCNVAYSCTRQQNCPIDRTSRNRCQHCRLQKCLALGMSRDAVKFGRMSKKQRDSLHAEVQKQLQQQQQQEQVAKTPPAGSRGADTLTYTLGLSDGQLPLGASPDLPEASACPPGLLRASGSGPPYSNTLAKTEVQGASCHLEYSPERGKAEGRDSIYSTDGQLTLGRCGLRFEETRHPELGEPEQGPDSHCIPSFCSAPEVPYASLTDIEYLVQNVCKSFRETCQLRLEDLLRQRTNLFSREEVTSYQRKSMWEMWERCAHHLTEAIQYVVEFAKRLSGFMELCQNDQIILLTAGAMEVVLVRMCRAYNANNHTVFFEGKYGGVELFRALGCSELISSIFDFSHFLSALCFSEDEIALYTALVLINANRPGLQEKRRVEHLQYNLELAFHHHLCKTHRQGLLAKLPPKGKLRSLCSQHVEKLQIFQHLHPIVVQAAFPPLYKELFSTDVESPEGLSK
#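 Using a luciferase readout, inhibitors were identified by reduced reporter activity in Drosophila cells coexpressing a copper-inducible Gal4–ROR gamma fusion and UAS-driven Photinus luciferase, incubated 20 hr after 700 uM copper sulfate.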
# * marks the source's active call; other numbers are inactive results; ? = inconclusive; . = no result given; [ ] = dose if it differs, or a comment. Unless noted, calls come from the whole dose curve; as a rule, active = well fitted curve in the direction sought with a large enough effect; inconclusive = small, poorly fitted or top-dose-only effect, or another doubt; inactive = no such curve, though single readings can be large; an effect the other way counts as inactive or inconclusive. Potency is the fitted concentration of half-maximal effect.
SMILES,Chronic BCR inh,a7 integrin act,uPA surface inh,Mito fusion yeast,VP16 counter,RORgamma inh
CC(=O)c1sc2nc(CSc3nnnn3-c3ccccc3)[nH]c(=O)c2c1C,?,20%,-2%,-2%,-13%,?
Cc1nc(SCC(=O)N2CCOCC2)c2c(C)c(C)sc2n1,6%,-2%,-1%,-6%,5%,-1%
Cc1ccc(O)c(C2=NNC(c3ccc(Cl)cc3)C2)c1 (stereo not given),-7%,9%,-24%,16%,13µM*,7.9µM*
Nc1nc(CCl)nc(Nc2cccc3ccccc23)n1,?,-63%,?,1%,10µM*,11µM*
CNC(=S)N/N=C/c1ccccc1Cl,?,5%,-9%,-4%,5.6µM*,4µM*
CC(C)(C)c1ccccc1OCC(=O)Nc1ncn[nH]1,-6%,1%,4%,2%,?,11µM*
CC(C)(C)c1n[nH]c2c1CCCC2,-2%,35%,-10%,14%,-21%,11µM*
N=C1S/C(=C\c2ccc(O)cc2)C(=O)N1c1ccc(F)cc1,-3%,0%,-8%,-4%,2.8µM*,2.5µM*
COc1ccc(C2c3ccc4ccccc4c3Oc3ncn(CCCN(C)C)c(=N)c32)cc1 (stereo not given),?,-72%,5%,-17%,?,10µM*
CCn1c(CNC(=O)c2ccccc2F)cc2cc(C)ccc21,0%,-18%,3%,0%,9%,-4%
FC(F)(F)c1cnc(N/N=C/c2ccncc2)c(Cl)c1,-1%,?,2%,-6%,?,13µM*
CCOc1ccc(-c2nnc(-c3cccs3)o2)cc1,?,-10%,-6%,-2%,?,11µM*
CC(C)(CS)C(=O)N1CCC[C@H]1C(=O)O,.,.,.,.,-18%[17 µM],-15%[16.9 µM]
CC(C)(C)c1cc(/C=N/NC(=O)C[n+]2ccccc2)cc(C(C)(C)C)c1O,-2%,20%,3%,8%,11%,6%
CC1(C)CCC(=O)N2CC[C@H]3c4cc5ccccc5nc4C[C@@H]1[C@H]32,.,-8%,0%,.,.,.
COc1ccc(/C=N/NC(=O)c2cccc([N+](=O)[O-])c2)c2ccccc12,0%,14%,1%,-5%,?,?
Cc1cccc(NC(=O)c2ccc(F)c(S(=O)(=O)NCc3ccc4c(c3)OCO4)c2)c1,0%,.,.,.,.,.
Cc1cnc(C(=O)Nc2nnc(C3CC3)s2)cn1,6%,1%,2%,4%,-24%,8.9µM*
CC1=CC(C)(C)Nc2ccc(OC(=O)c3ccco3)cc21,?,-68%,19%,-4%,5.6µM*,2.8µM*
Cc1ccc(C(=O)Nc2cccc(C(=O)O)c2)cc1,?,-8%,-9%,-1%,18µM*,5µM*
Cc1ccccc1C(=O)NC(=S)NC1CCSC1=O (stereo not given),?,9%,5%,-6%,-19%,11µM*
CCCCCC(C)NC(=S)NC(=O)c1cc(S(=O)(=O)N2CCOCC2)ccc1C (stereo not given),?,-31%,-2%,17%,11µM*,10µM*
c1ccc(COc2ccc(CNCc3cccs3)cc2)cc1,?,-27%,.,-1%,16µM*,?
O=C(CCCN1C(=O)/C(=C\c2ccccc2)SC1=S)Nc1ccc(C(=O)O)cc1,?,12%,1%,7%,-8%,-5%
c1ccc(-c2noc(-c3ccc4ccccc4c3)n2)nc1,?,16%,-14%,-3%,2.2µM*,2.5µM*
SMILES,Chronic BCR inh,a7 integrin act,uPA surface inh,Mito fusion yeast,VP16 counter,RORgamma inh
CCN(CC)C(=O)Cn1cnc2sc(C)c(S(=O)(=O)N3CCC(C)CC3)c2c1=O,6%,55%,1%,-2%,-1%,15%
O=C(O)c1ccc2c(c1)C(=O)N([C@H](Cc1ccc(F)cc1)C(=O)O)C2=O,-5%,.,.,-3%,-7%,0%
CCCCNC(=S)N/N=C/c1ccc(OCC(=O)Nc2c(C)cc(C)cc2C)c(OC)c1,0%,7%,-2%,-1%,5µM*,?
O=c1[nH]cc(N=Cc2cc(Cl)cc(Cl)c2O)c(=O)[nH]1,0%,-50%,12%,-3%,13µM*,11µM*
CCOc1cc(OCC)c(C(=O)CCC(=O)O)cc1OCC,.,.,.,.,2%,-3%
CN(C)CCCN=Cc1c(-c2ccccc2)[nH]n(-c2nc3ccccc3s2)c1=O,-12%,27%,-3%,12%,-13%,0%
Cc1cc(-c2n[nH]c(=S)n2/N=C/c2ccc(C)o2)n[nH]1,1%,-20%,4%,-2%,-1%,-8%
CN(C)CCCNc1cc(-c2ccccc2)nc2cc(-c3cccc(F)c3)nn12,?,-64%,5µM*,-18%,?,?
O=C(NC(=S)Nc1ccc(F)c(Cl)c1)C1CC1,?,17%,0%,11%,7.1µM*,5.6µM*
O=C(CCNc1ccc(F)c(Cl)c1)c1ccco1,5%,-48%,-30%,-5%,?,?
CC1CCc2c(sc(NC(=O)c3ccco3)c2C(=O)O)C1 (stereo not given),?,-14%,-4%,-41%,-4%,-3%
COc1ccc(-n2nc3c(N4CCCC(C(=O)NCc5ccc(C)cc5)C4)nnc(C)c3c2C)cc1 (stereo not given),0%,.,.,.,.,.
CCOc1ccc(S(=O)(=O)NC(Cc2cnc[nH]2)C(=O)O)cc1 (stereo not given),-1%,6%,1%,1%,10%,12%
Cc1cc2[nH]c(=S)[nH]c2cc1C,1%,6%,15%,-5%,2%,?
O=C(NC(=S)NCC1CCCO1)c1ccc(Cl)cc1 (stereo not given),6%,7%,-7%,-2%,?,11µM*
C/C(=N\NC(=O)c1cccc(S(=O)(=O)Nc2cccc(Cl)c2)c1)c1cccs1,?,-3%,0%,-3%,4µM*,5µM*
CC1(C)C2CCC1(C)C(NC(=O)/C=C/c1ccccc1)C2 (stereo not given),?,0%,-12%,22%,18µM*,?
CC[C@H]1OC(=O)[C@H](C)C(=O)[C@H](C)[C@@H](OC2O[C@H](C)C[C@H](N(C)C)[C@@H]2O)[C@@](C)(OC)C[C@@H](C)C(=O)[C@@H](C)C2N(CCCCn3cnc(-c4cccnc4)c3)C(=O)O[C@@]21C (stereo not given in full),.,.,.,.,-11%,9%
CC(=O)c1ccc2c(c1)c(C#N)c1ccccc1[n+]2[O-],4%,-1%,-7%,-5%,0%,-12%
CC(=O)N1CCC2(CC1)CCN(C(=O)Nc1cccc(F)c1)CC2,.,.,.,.,5%,-23%
COc1ccccc1N1CCN(C(=O)C2CCCN(S(=O)(=O)c3ccc4c(c3)CCCN4C(C)=O)C2)CC1 (stereo not given),-8%,-47%,1%,-28%,7.9µM*,23%
Cc1cc(C)nc(N/N=C/c2sccc2C)n1,?,-43%,4%,-7%,-23%,?
CCOc1cccc(/C=N/NC(=S)Nc2cc(S(=O)(=O)N3CCOCC3)ccc2N2CCOCC2)c1O,?,-16%,-8%,0%,10µM*,?
Cc1ccc(N2CN(Cc3cccnc3)CNC2=S)cc1,5%,14%,-7%,-2%,-12%,-11%
